Assay outcomes: PubChem, National Center for Advancing Translational Sciences (NCATS)
Most compounds without a hit are left out; they make up all but 2.8% or so of the library.
D3 ag: D3 dopamine receptor (human) agonism. D3R DiscoveRx beta-arrestin cells, luminescence, 90 min. hit rate 0.58% among 410,000. max activation, %; in the data active = max activation above about 30%
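Agonist mode: compounds and dopamine controls were applied to plated cells for 90 min at 37 degrees C after an overnight attachment at 1500 cells/well. Luminescent read-out followed 30 - 60 minutes at room temperature with DiscoveRx detection reagent.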
RGS4 inhibitor: blocks human RGS4-accelerated GTP hydrolysis | Transcreener GDP fluorescence polarization, RGS4-accelerated GTP hydrolysis | Potency, µM (series often up to 114 µM), actives largely listed as inhibitors | P49798 | hit rate 0.039% among 390,000; active = well fitted inhibition curve with a large enough effect; inconclusive = small, poorly fitted or top-dose-only effect; inactive = no such curve, though single readings can be large or run the other way; note: nearly all actives have a fitted effect of over 75% in size
Target sequence (P49798 whole entry, looked up): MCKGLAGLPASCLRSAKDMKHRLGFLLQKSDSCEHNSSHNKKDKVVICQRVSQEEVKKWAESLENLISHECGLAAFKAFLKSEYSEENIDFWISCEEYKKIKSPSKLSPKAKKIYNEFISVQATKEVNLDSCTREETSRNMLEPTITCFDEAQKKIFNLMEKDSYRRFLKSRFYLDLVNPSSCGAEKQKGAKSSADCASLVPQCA
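MLSMR compounds (23 nl, pin-transferred) preincubated 10 min at room temperature with a 500nM (2x) first reagent, then RGS4 at 900nM (2x) plus Transcreener GDP mix added; fluorescence polarization (620/688 nm) read before and after 90 min at 30 °C.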
PI4K2A inh: PI4K2A (human) kinase inhibition; Q9BTU6; purified PI4K2A, ADP-Glo luminescence, 1 h; hits give low values; activity change, negative = inhibition, % at 76.9 µM; hit rate 0.13% among 420,000; AID 1346378; in the data active = activity change below about -50%; inconclusive = mostly about -30% to -49%
Target sequence (Q9BTU6 whole entry, looked up): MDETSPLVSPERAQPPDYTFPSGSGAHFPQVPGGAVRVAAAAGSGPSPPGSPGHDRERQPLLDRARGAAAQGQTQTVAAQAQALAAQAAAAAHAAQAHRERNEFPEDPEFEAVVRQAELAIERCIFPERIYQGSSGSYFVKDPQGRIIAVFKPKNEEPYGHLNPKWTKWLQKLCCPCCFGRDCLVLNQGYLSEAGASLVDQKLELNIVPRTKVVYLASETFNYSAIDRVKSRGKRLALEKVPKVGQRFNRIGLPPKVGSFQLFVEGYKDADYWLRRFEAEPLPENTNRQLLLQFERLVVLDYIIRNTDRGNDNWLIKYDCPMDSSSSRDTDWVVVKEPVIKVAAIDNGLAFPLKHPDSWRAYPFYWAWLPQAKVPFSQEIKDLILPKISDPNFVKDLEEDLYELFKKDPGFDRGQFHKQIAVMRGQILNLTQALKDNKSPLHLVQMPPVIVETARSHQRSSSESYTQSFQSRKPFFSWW
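In this quantitative HTS, ADP production by PI4K2A was quantified luminescently after 1 h at ambient temperature; 100 microM adenosine served as plate-quality control.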
LDHA block: blocks human lactate dehydrogenase A. P00338. purified LDHA, NADH/diaphorase-resazurin fluorescence; hits give low values. activity change, % (values are at about 110 or 230 µM). hit rate 0.15% among 480,000; in the data active = activity change below about -30%; inconclusive = mostly about -25% to -30%
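Human LDH5 at 2 nM final in Tris HCl pH 7.4 with 0.06 mM NADH and 0.2 mM pyruvate, reacted 5 minutes at room temperature. Remaining NADH coupled via diaphorase/resazurin; resorufin fluorescence read at 0 and 20 minutes, normalized to enzyme-free and DMSO wells.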
DRD3 antagonist: D3 dopamine receptor (human) antagonism | P35462 | D3R cells, DiscoveRx beta-arrestin luminescence, antagonist mode; hits give low values | max response, negative = inhibition, % | hit rate 2.5% among 360,000; in the data active = max response below about -50%; inconclusive = no clear call, values can overlap the other calls
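Cells plated overnight at 1500 cells/well, then exposed to library compounds with dopamine controls for 90 minutes at 37 degrees C. DiscoveRx reagent added for 30–60 minutes at room temperature; luminescence read, quantitative HTS format.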
pAkt inh: Akt phosphorylation inhibition | hit rate 0.32% among 360,000 | activity change, % for hits at 50 µM | Neuro2A IGF-stimulated pAkt S473 HTRF, 20 min; hits give low values; in the data active = activity change below about -80%; inconclusive = mostly about -51% to -80%
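Neuro2A cells (4,500/well, DMEM with 0.5% FBS) were treated with compound at a single 50 µM final concentration, stimulated with 6 nM IGF for 20 min at 37 °C, and lysed. Phospho-Akt Ser473 was read by HTRF as 665/615 ratio ×10^4.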
A number is an active result; – = inactive; ? = inconclusive; · = no result shown; ! = a repeat was not active; [ ] = dose if it differs, or a comment.

SMILES	D3 ag	RGS4 inhibitor	PI4K2A inh	LDHA block	DRD3 antagonist	pAkt inh
COc1ccccc1OCC(O)CO (configuration not stated)	82.9!	–	–	–	–	–
O=C(NCCCN1CCN(c2ccccc2F)CC1)Nc1ccccc1[N+](=O)[O-]	–	–	–	–	-88.8	–
COc1cccc2cc(S(=O)(=O)N3CCCCCC3)c(=O)oc12	·	·	·	–	·	·
C=CCNC(=O)NCc1cccc(C(N)=O)c1	·	·	·	–	·	·
O=c1[nH]c(CN2CCN(C/C=C/c3ccccc3)CC2)nc2cc(Cl)ccc12	–	–	–	–	-53	–
Nc1nonc1-n1nnc(C(=O)N/N=C/C=C/c2ccccc2)c1CSC1=NCCS1	–	–	–	–	-50.1	–
C(=C\c1ccccc1)/CN1CCN(C(c2ccccc2)c2ccccc2)CC1	·	–	–	–	-63	–
Cc1cc(C)c(CN2CCC(n3nccc3NC(=O)c3ccccc3Cl)CC2)cc1C	–	–	–	–	-52.4	–
C=CCNC(=S)NNC(=O)c1cccn(Cc2ccc(Cl)c(Cl)c2)c1=O	–	?	–	–	?	–
COc1ccccc1CN1CCN(S(=O)(=O)c2ccccc2)CC1	–	–	–	–	-68	–
CC1CCN(CCCNC(=O)COc2cc(=O)n(C)c3ccccc23)CC1	–	–	–	–	-75	–
Cc1ccc(N(CC(O)CN2CCOCC2)S(=O)(=O)c2ccc(C)cc2)cc1 (configuration not stated)	·	·	·	–	·	·
CCOc1ccc2oc(=O)cc(CN3CCN(c4ccccc4OC)CC3)c2c1	–	–	–	–	·	·
Cc1ccnc(SCc2cn3c(C)cc(C)nc3n2)n1	–	–	–	–	–	–
Cc1[nH]nc2c1/C(=N\O)CC(C)(C)C2	–	–	–	–	–	–
N#CC(C#N)=C1C=CC=CN1/C(=C\c1ccco1)C(=O)c1ccc(Br)cc1	–	?	–	–	-98.8	–
Cc1cccc(CSc2nc3ccncc3n2CC(=O)Nc2cc(C)cc(C)c2)c1	–	–	–	–	-55	–
COc1ccc(N2C(=O)C3ON(C4SC(=S)N(C)C4(C)C)C(c4ccc(Cl)cc4)C3C2=O)cc1 (configuration not stated)	–	–	–	–	–	–
O=C(Nc1ccc2c(c1)OCCO2)C(CCc1ccccc1)N1CCC(Cc2ccccc2)CC1 (configuration not stated)	–	·	–	–	-69.1	–
O=C(NCCCN1CCOCC1)c1c(F)cccc1F	–	–	–	–	–	·
CNC(=O)NC(=O)CN(Cc1ccc(C)cc1)C1CC1	·	·	·	–	·	·
COc1ccc(CNc2nc(NCc3ccc(OC)cc3)n(S(=O)(=O)c3ccccc3)n2)cc1	·	·	·	–	·	·
c1ccc(-c2ccccc2OCCCCn2ccnc2)cc1	–	–	–	-37	–	–
O=C(NCc1ccccc1)c1[nH]c(C(F)(F)F)nc1-c1ccccc1	65.1	·	–	–	–	–
Cc1ccc(C(=O)NC(c2nnc(SCC(=O)c3ccccc3)n2C)C(C)C)cc1 (configuration not stated)	·	·	·	–	·	·
SMILES	D3 ag	RGS4 inhibitor	PI4K2A inh	LDHA block	DRD3 antagonist	pAkt inh
O=C(NCCN1CCOCC1)c1cc(-c2ccccc2)nc2ccccc12	–	·	–	–	?	–
COc1ccccc1OCC(O)COC(N)=O (configuration not stated)	–	–	–	–	–	–
CN1CCN(S(=O)C23CC4CC(CC(C4)C2)C3)CC1 (configuration not stated)	–	–	–	–	-88.5	–
O=c1[nH]c2cc([N+](=O)[O-])c(NCCO)c([N+](=O)[O-])c2[nH]1	–	–	–	–	-59	–
CS(=O)(=O)c1ccc2nc(NC(=O)c3ccccc3Cl)sc2c1	–	–	–	–	–	–
O=C(/C=C/c1cccc([N+](=O)[O-])c1)c1ccccc1OC(F)F	·	·	·	–	·	·
CN1CCN(C(=O)c2ccc3ccccc3c2)CC1	–	–	–	–	-83	–
O=C(NC1CCCC1)C(c1ccc(F)cc1)N1CCC(O)(c2ccc(Cl)cc2)CC1 (configuration not stated)	–	·	–	–	-93.0	–
Cc1c(C)n(C)c2ccc(C(=O)NCCCN3CCN(c4ccc(F)cc4)CC3)cc12	–	–[11.4 µM]	–	–	-56	–
c1c(C2CCCCC2)n[nH]c1CN1CCCCC1	–	–	–	–	-73	–
Cc1cc(=O)oc2cc(OCC(=O)NCc3ccccc3)ccc12	·	·	·	–	·	·
Cn1c(C(=O)NCCN2CCc3ccccc3C2)cc2c(=O)n(C)c3ccccc3c21	–	–	–	–	-88	–
COCCSc1nc2c(c(=O)n(C)c(=O)n2C)n1Cc1ccccc1Cl	·	·	·	–	·	·
CN(CCOCCOc1ccc(F)cc1)Cc1ccccc1	–	–	–	–	-89	–
Cc1ncc(N=Nc2ccc(F)cc2)c(-c2ccc(Cl)cc2)n1	–	–	–	–	–	-118%
CCN(CC)CCOC(=O)/C=C/c1ccccc1	–	–	–	–	-63	–
Cc1cccc(NC(=O)c2ccc(CN3CCc4ccccc4C3)cc2)c1C	–	–	–	–	-78	–
Cc1oc(-c2cccc(Cl)c2)nc1CN1CCC(C(=O)NCC2CCCO2)CC1 (configuration not stated)	–	–	–	–	–	·
COc1ccc(-c2nc(Nc3ccc(F)c(F)c3F)sc2CCC(=O)O)cc1	·	·	·	–	·	·
Cc1ccc(S(=O)(=O)Nc2ccc3c(c2)nc(CCN2CCOCC2)n3C)cc1	–	–	–	–	–	–
O=C(O)Cn1cc(C(C(=O)O)N2CCN(Cc3cccnc3)CC2)c2ccc(Cl)cc21 (configuration not stated)	·	·	·	–	·	·
CN1CCN(C2=C(Cl)C(=O)N(c3ccc(Cl)cc3)C2=O)CC1	–	–	–	–	-82.6	–
Cc1ccc(-c2nc(CN3CCCC3c3nnc4ccccn34)co2)cc1 (configuration not stated)	·	·	·	–	·	·
Cc1ccc(S(=O)(=O)NCCC(=O)NCc2ccccn2)cc1	–	–	–	–	–	–
COc1cc(OC)cc(C(=O)OCc2nc3ccccc3o2)c1	·	·	·	–	·	·
SMILES	D3 ag	RGS4 inhibitor	PI4K2A inh	LDHA block	DRD3 antagonist	pAkt inh
O=C(OCCN1CCCCC1)c1cc2ccccc2o1	–	–	–	–	-65.9	–
CN1CCN2c3ncccc3Cc3ccccc3[C@@H]2C1	–	–	–	–	–	–
Cc1ccc(S(=O)(=O)N(CC(O)CN(C)C)c2ccccc2)cc1 (configuration not stated)	–	–	–	–	–	-108.5%
CNC(=O)c1ccc(-c2nc(CN3CCN(C(=O)Nc4ccc(Cl)cc4)CC3)c(C)o2)cc1	·	·	·	–	·	·
O=[N+]([O-])c1ccc(Nc2nc(NCCO)nc(N3CCCC3)n2)cc1	–	–	–	–	–	–
COc1ccc(CN2C(=O)C(CC(C)C)Nc3ncnc(N4CCN(c5ccccc5)CC4)c32)cc1 (configuration not stated)	–	–	–	–	–	–
CC(C)Cn1c(=O)c2sccc2n(CC(=O)NCC2CCCO2)c1=O (configuration not stated)	·	·	·	–	·	·
